# NR3A LBD binder: binders of NR3A ligand-binding domain, primary screen, biophysical, differential scanning fluorimetry, uHTS; Glutamate receptor ionotropic, NMDA 3A (GRIN3A) ligand-binding domain; NR3A LBD differential scanning fluorimetry, Tm shift; 0% = protein alone, 100% = glycine-bound protein; Tm shift relative to glycine control, % at 25 µM; 340,000 tested, 2.5% active;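 active = melting temperature shift of at least 10% of the positive control shift, at one fixed dose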
# NALP1 yeast inh: NALP1 inflammasome inhibitors in reconstituted yeast, colorimetric, S. cerevisiae, triplicate retest. inhibition, % at 10 µM. S. cerevisiae NALP1/ASC/caspase-1 growth, X-gal OD620, 72 h. AID 2071, 2009. 280,000 tested, 0.61% active; in the data active = inhibition mostly above about 24%, no sharp cut-off; inactive = mostly below about 32%
# dFosB act: activators of delta FosB homodimer, primary screen, biochemical, fluorescence polarization, TAMRA-CDK5 oligo, single point | purified delta FosB; percent of positive-control signal above neutral wells | activation, % at 25 µM | 340,000 tested, 0.99% active | AID 493131, 2011;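 active = mean activation above about 17%, with every replicate also reaching it, limit read from the data, passing the limit was not always enough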
# UBC13 polyUb: UBC13 polyubiquitin chain formation inhibitors, primary screen, biochemical, TR-FRET, uHTS. Ubiquitin-conjugating enzyme E2 N (Homo sapiens), P61088. 330,000 tested, 0.47% active. inhibition, % at 20 µM; in the data active = inhibition above about 45%, passing the limit was not always enough
# Target sequence (P61088 whole entry, looked up): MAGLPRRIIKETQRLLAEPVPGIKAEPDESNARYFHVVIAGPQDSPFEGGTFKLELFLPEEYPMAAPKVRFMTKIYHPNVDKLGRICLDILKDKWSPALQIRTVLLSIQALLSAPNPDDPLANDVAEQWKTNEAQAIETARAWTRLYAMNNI
# CR mimetic SO: reduction of superoxide in aged yeast, primary screen, HTS | 330,000 tested, 0.18% active | S. cerevisiae aged cells, superoxide DHE fluorescence; active compounds read low | AID 2690, 2010 | superoxide response (% of plate mean), % at 10 µM;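 active = superoxide response under a set limit, about three screen SD below normal, cut at about 65% in these data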;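 note: yeast aged for seven days with compound at 30 °C before DHE staining; 100% = average MFI of all compound-treated wells on the plate with controls excluded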
# * marks the source's active call; other numbers are inactive results; . = not tested or not shown. A selection: hits, their analogues and other compounds. The true share with any hit is near 4.3%.
SMILES,NR3A LBD binder,NALP1 yeast inh,dFosB act,UBC13 polyUb,CR mimetic SO
COc1ccc(C)cc1N(C(=O)c1ccccc1)c1nc2ccccc2s1,1,23,-8,8,98
CCN(CC)CCCNc1ccc2ncn3c4ccc(O)cc4c(=O)c1c23,-2,.,38*,.,.
Cn1c(SCC(=O)NC2(C#N)CCCCC2)nnc1-c1cccnc1,17*,15,3,-2,84
CCOc1ccc(C(=O)Nc2cccc(NC(=O)c3cccs3)c2)cc1[N+](=O)[O-],7,17,2,.,.
CC(CN1CCOCC1)OC(=O)C1COc2ccccc2O1 (stereo unspecified),1,28*,-1,-6,100
COc1ccc(NC(=O)c2ccco2)c2ccccc12,0,11,-3,-1,110
Cc1ccc(-c2cc(NC(=O)c3ccccc3)on2)cc1,-13,25,-5,12,111
O=[N+]([O-])c1ccc(NN=Cc2cccc(O)c2)nc1,12*,.,-3,.,.
O=C(CN1C(=O)S/C(=C\c2ccc(Cl)cc2)C1=O)NCCCn1ccnc1,0,18,-14,-16,98
Cc1ccc(O)c(NC(=S)NC(=O)/C=C/c2ccccc2)c1,-1,-41,5,-11,107
CCc1ccc(NC(=O)Cc2ccc(NC3=NC4CS(=O)(=O)CC4S3)cc2)cc1 (stereo unspecified),10*,7,-2,0,115
COc1ccc(NC(=O)c2ccc(N3C(=O)C4CC=C(Cl)CC4C3=O)cc2)cc1 (stereo unspecified),18*,11,13,-10,98
CN1CC[C@]2(CCN3CCc4c(oc5ccccc45)[C@@H]3C2)N(C)C1=O,-3,.,-1,17,103
O=C(O)c1cc(N/N=C/c2c(O)ccc3ccccc23)ccc1Cl,8,-46,-7,-14,106
O=[N+]([O-])c1ccccc1NCc1c(O)ccc2ccccc12,13*,3,0,-6,112
CC(C)C(=O)Nc1cccc(NC(=S)NC(=O)c2ccc3c(c2)OCO3)c1,12*,14,2,-7,104
O=[N+]([O-])c1cc(C(F)(F)F)cc([N+](=O)[O-])c1Sc1n[nH]c(C(F)(F)F)n1,3,1,4,-14,110
CCOc1cc(CNCc2ccncc2)cc(Br)c1OCc1ccc(F)cc1,1,51*,2,-10,81
Cn1ncc(N=Cc2ccc([N+](=O)[O-])cc2)c1C(=O)Nc1ccccc1,14*,-9,-3,2,107
COc1ccccc1NC(=O)CN1CCN(CC(=O)Nc2ccc(C)c(F)c2)CC1,-2,6,-5,28,95
Cc1nc(Cl)cc(N/N=C/c2ccc(O)cc2)n1,26*,7,-8,-2,102
Cc1ccc(S(=O)(=O)Nc2ccc(Nc3ccccc3)cc2)cc1,24*,22,-9,1,106
COc1ccc(S(=O)(=O)N(C)c2ccc(C(=O)Nc3cccnc3)cc2)cc1OC,1,9,-3,2,95
CC(=O)Nc1ccc(NC(=O)CSc2nnc(CC(C)O)n2-c2ccccc2)cc1 (stereo unspecified),1,-6,4,-3,102
Cc1cc(C)cc(NC(=O)Nc2ccc(Cl)cn2)c1,0,-10,-5,-12,111
SMILES,NR3A LBD binder,NALP1 yeast inh,dFosB act,UBC13 polyUb,CR mimetic SO
S=c1[nH]ccn1-c1c(Cl)cccc1Cl,.,5,4,0,98
CCOC(=O)c1ccc(NC(=O)CSC(=S)N2CCOCC2)cc1,0,21,-9,-17,195
Cc1nc(-c2ccc(F)cc2)c(CC(=O)N(C)CC(=O)Nc2ccc(Cl)c(C(F)(F)F)c2)s1,12*,.,-10,.,.
O=C(COc1ccc(/C=N/NC(=O)c2ccncc2)cc1)Nc1cccc([N+](=O)[O-])c1,16*,21,2,-4,97
O=C(NNC(=O)c1cccc2ccccc12)c1cccc(Cl)c1,12*,.,10,.,.
CC(C)[C@@H](C(=O)N1CCCC1)N1C(=O)N2CCc3c([nH]c4ccccc34)[C@@]2(C)C1=O,1,14,-7,-4,100
